Screening results from PubChem.
hERG WT inh – KCNH2 (human, wildtype) channel inhibition. 340,000 tested, 0.37% active. U2OS, BacMam KCNH2, thallium flux FluxOr; hits give low values. Q12809. activity change, % at 1.84 µM. AID 720551;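 active means maximum activity change below -70%; inconclusive means maximum activity change between -70% and -50%; inactive means maximum activity change above -50%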; further: on the % scale 0 is the no-effect control and ±100 the full control effect
Target sequence (Q12809 whole entry, looked up): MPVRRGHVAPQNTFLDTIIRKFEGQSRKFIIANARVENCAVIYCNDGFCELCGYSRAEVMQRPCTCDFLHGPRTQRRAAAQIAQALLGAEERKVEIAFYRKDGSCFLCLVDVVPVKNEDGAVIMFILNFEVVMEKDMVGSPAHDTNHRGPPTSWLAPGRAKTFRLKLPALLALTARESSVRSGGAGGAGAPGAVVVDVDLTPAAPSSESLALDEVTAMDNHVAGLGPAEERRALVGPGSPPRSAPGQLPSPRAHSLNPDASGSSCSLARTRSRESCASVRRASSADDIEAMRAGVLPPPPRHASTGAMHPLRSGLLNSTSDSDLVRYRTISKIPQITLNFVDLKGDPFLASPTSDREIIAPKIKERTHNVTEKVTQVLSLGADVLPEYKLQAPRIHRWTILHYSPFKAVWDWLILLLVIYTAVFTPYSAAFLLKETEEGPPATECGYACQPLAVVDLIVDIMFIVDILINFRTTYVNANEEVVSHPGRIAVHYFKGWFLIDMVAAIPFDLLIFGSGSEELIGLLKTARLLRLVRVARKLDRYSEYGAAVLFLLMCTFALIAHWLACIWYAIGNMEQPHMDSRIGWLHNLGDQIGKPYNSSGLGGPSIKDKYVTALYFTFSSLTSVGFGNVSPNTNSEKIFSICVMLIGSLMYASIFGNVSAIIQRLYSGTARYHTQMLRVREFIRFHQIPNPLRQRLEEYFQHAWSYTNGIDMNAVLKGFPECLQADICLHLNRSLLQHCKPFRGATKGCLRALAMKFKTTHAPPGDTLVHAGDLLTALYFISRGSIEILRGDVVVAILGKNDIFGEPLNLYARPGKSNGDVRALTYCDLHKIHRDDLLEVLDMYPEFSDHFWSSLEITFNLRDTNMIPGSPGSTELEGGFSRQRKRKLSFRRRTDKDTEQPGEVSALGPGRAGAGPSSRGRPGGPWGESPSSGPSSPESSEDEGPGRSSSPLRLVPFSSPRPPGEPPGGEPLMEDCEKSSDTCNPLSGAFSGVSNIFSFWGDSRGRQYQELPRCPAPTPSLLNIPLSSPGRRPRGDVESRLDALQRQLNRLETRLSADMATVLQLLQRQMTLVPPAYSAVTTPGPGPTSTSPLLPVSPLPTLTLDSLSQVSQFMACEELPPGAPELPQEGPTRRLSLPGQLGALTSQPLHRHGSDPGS
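U2OS cells transduced with wild-type KCNH2 virus are loaded with FluxOr dye for 45 min, and thallium flux is measured in kinetic reads before and after stimulation buffer. Rate constants are normalized to DMSO controls.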
MCF10A rerep – induces DNA re-replication in MCF 10a normal breast cells | MCF 10A DNA re-replication, Hoechst nuclear intensity, 48 h | Potency, µM (top dose mostly 46.1 µM), without a hit: top-dose activity, positive = re-replication, actives largely listed as activators | 350,000 tested, 2.9% active | AID 624296; further: potency means the concentration at half of the fitted maximal effect; % of control where 0% means no effect; nearly all actives have a fitted effect of over 50% in size
SW480 rerep – induces DNA re-replication in SW480 colon adenocarcinoma cells; SW480 DNA re-replication, Hoechst DNA content imaging, 48 h; AID 624297; 340,000 tested, 1.8% active; Potency, µM (highest dose often 46.1 µM), for the others: at the top dose re-replication activation, hits mostly activators; further: potency means the concentration at half of the fitted maximal effect; % of control where 0% means no effect; nearly all actives have a fitted effect of over 55% in size
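Compounds, transferred as 23 nL by pin tool, were incubated with cells for 48 hr; DNA content per nucleus was then quantified by Hoechst staining and fluorescence plate imaging.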
KB-3-1 tox – kills parental KB-3-1 adenocarcinoma cells; KB-3-1 viability, CellTiter-Glo ATP luminescence, 72 h; Potency, µM (titrated, usually from 46.1 µM), usual class: cytotoxic; 400,000 tested, 1.4% active; AID 1347075; further: potency means the concentration at half of the fitted maximal effect; on the % scale 0 is the no-effect control and ±100 the full control effect; nearly all actives have a fitted effect of over 60% in size
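Parental KB-3-1 viability, qHTS format: 72 h compound exposure, 37 °C; CellTiter-Glo; media-only wells and DMSO plates as controls; concentration-effect fits on corrected data.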
KCNH2 3.1 inh – blocks the human KCNH2 3.1 channel isoform. activity change, % (tested at about 1.8 µM). 340,000 tested, 0.95% active. U2OS KCNH2 3.1, thallium flux FluxOr; hits give low values;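 active means maximum activity change below -70%; inconclusive means maximum activity change from -70% to -50%; inactive means maximum activity change above -50%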;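 further: thallium influx rate constant from kinetic fluorescence after stimulation buffer; on the % scale 0 is the no-effect control and ±100 the full control effect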
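Thallium flux read-out: FluxOr dye with Red40 quencher in HBSS/HEPES, 45 min at RT. Rate constants from kinetic reads were normalized to positive and negative DMSO controls. Cells: U2OS virally expressing the 3.1 isoform.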
KB-V1 MDR tox – kills drug-selected multidrug resistant KB-V1 cells | KB-V1 MDR cells viability, CellTiter-Glo, 72 h | Potency, µM (series often up to 46.1 µM), actives largely listed as cytotoxic | 400,000 tested, 3.4% active | AID 1347076; further: potency means the concentration at half of the fitted maximal effect; on the % scale 0 is the no-effect control and ±100 the full control effect; nearly all actives have a fitted effect of over 60% in size
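Compound-treated KB-V1 multidrug-resistant cells, 72 h, 37 degrees C; viability by CellTiter-Glo. Fitted qHTS curves give the values.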
An asterisk follows results filed as active; i = inactive; ? = inconclusive; · = not tested or not shown; [ ] = remark or other dose. Compounds with a hit are over-represented: about 7.6% of the library has one in this group of screens. Unless noted, the call rests on the fitted dose curve; in most records, active means well fitted curve in the direction sought with a large enough effect; inconclusive means small, poorly fitted or top-dose-only effect, or another doubt; inactive means no such curve, though single readings can be large; an effect the other way counts as inactive or inconclusive.

SMILES	hERG WT inh	MCF10A rerep	SW480 rerep	KB-3-1 tox	KCNH2 3.1 inh	KB-V1 MDR tox
COC(=O)/C(=C\Nc1ccc(Cl)cc1Cl)NC(=O)c1ccc(Cl)cc1Cl	8.0	11.6µM*	18.8%	?	-15.6	?
Cc1ccc(NC(=S)NNC(=O)c2nn(C)cc2Cl)cc1	9.7	1.1%	-11.7%	i	11.6	i
CCCCN(Cc1cc2ccccc2[nH]c1=O)S(=O)(=O)c1ccc(C)cc1	5.9	-0.9%	5.7%	?	-18.4	i
O=C(NCCOc1cccc(Oc2ccccc2)c1)c1cc(-n2cnnc2)ccc1Cl	21.8	2.8%	0.1%	i	-6.5	16.4µM*
COCCNC(=S)N/N=C/c1c2ccccc2cc2ccccc12	3.3	14.6µM*	18.4µM*	i	8.5	i
Cc1cc(C)cc(C(=O)NCC(=O)OCN2C(=O)c3ccccc3C2=O)c1	13.1	-5.8%	-5.6%	?	-9.9	i
O=C(Nc1ccccc1Br)C1CCC(=O)N1Cc1ccccc1Cl (stereo unspecified)	-5.6	2.7%	1.9%	i	-8.0	20.6µM*
COc1ccccc1CNC(=O)CSc1ncc2c(n1)-c1cc(Cl)ccc1N(Cc1ccccc1)S2(=O)=O	·	·	·	i	·	i
O=c1[nH]c(CSc2nnc(Nc3ccccc3)s2)nc2ccccc12	-4.1	21.5%	16.4µM*	i	-32.8	i
COc1ccccc1CNC(=O)[C@@H]1CCCN1S(=O)(=O)c1ccccc1F	-1.8	-8.7%	-4.0%	i	-6.2	i
Oc1ccc2ccc3[nH]cnc3c2c1	1.3	10.2%	-4.9%	i	3.5	i
CCOC(=O)C1=C[C@@H](C(C)C)N(S(=O)(=O)c2ccc([N+](=O)[O-])cc2)[C@H]1c1ccccc1	·	·	·	11.6µM*	·	?
O=C1CC(N2CCN(S(=O)(=O)c3ccc([N+](=O)[O-])cc3)CC2)C(=O)N1c1ccccc1F (stereo unspecified)	-8.8	-4.8%	2.7%	i	-30.8	i
Cc1ccc(NC(=O)C(=O)NCCN2CCN(Cc3ccc([N+](=O)[O-])cc3)CC2)cc1	-82.2*	-6.4%	?	i	-108.1*	2.91µM*
O=c1nc(-c2ccccc2)n(-c2ccccc2)[nH]1	-9.0	-6.1%	-4.2%	i	5.7	i
O=C(/C=C/c1ccccc1)NC(=S)Nc1ccc2c3c(cccc13)CC2	1.5	?	-2.2%	4.11µM*	7.2	i
CCN(CC)CCNC(=O)c1ccc(CSc2nc3ccncc3n2Cc2cccc(F)c2)cc1	·	·	·	i	·	i
O=S(Cc1ccc(Br)cc1)Cc1nnc(SCc2c(F)cccc2Cl)n1-c1ccccc1 (stereo unspecified)	0.9	?	9.9%	?	5.3	2.31µM*
C[C@H](NC(=O)c1[nH]cnc1C(=O)Nc1ccccc1F)c1ccccc1	-9.1	·	·	?	-29.3	18.4µM*
O=C(/C=C/c1ccccc1)c1ccccn1	0.0	18.4µM*	?	i	-8.6	i
COC(=O)N/N=C/C1=C[N+](=O)c2ccccc2[N+]1=O	·	1.0%	4.3%	·	·	·
NC(=O)C1CCN(c2ncc(-c3ccc4c(c3)OC(F)(F)O4)s2)CC1	·	·	·	i	·	i
OCCC1CN(CCCc2ccccc2)CCN1Cc1ccc(F)cc1 (stereo unspecified)	17.2	21.3%	-4.2%[9.22 µM]	i	-0.8	i
Cc1ccc(S(=O)(=O)N2CC3C(=O)C[C@@H](c4ccccc4)N(S(=O)(=O)c4ccccc4Cl)C3CC2c2ccccc2)cc1 (stereo partly specified)	·	·	·	i	·	i
CN1CCN(S(=O)(=O)c2ccc(C(=O)NC3CCCCC3)cc2)CC1	11.8	3.3%	4.1%[1.84 µM]	i	6.7	i
SMILES	hERG WT inh	MCF10A rerep	SW480 rerep	KB-3-1 tox	KCNH2 3.1 inh	KB-V1 MDR tox
C[C@@H]([C@@H](O)c1ccccc1)N(C)C(=O)C(N)Cc1ccccc1 (stereo partly specified)	-1.4	14.5%	-3.0%	i	22.9	?
O=C1NC(Cc2ccccc2)c2nc3ccc(F)cc3c(=O)n2-c2cc3ccccc3cc21 (stereo unspecified)	19.3	·	·	?	0.3	20.6µM*
COc1ccc(OC)c2nc3c(C(=O)NCCN(C)C)cccc3nc12	-6.0	?	?	?	3.2	20.6µM*
C=CCn1c(Cc2cccs2)nnc1SCC(=O)Nc1ccc(OC)c(OC)c1	-9.0	0.0%	-6.3%	i	-9.0	23.1µM*
COC(=O)/C=C/c1ccsc1NC(C)=O	i	1.2%	9.2µM*	i	6.4	i
CNC(=O)c1ccc(NC(=O)CC2SC(N3CCCC3)=NC2=O)cc1 (stereo unspecified)	-2.3	4.1%	-8.8%	i	-1.7	i
COC(=O)C1(C(C[N+](=O)[O-])c2ccc(C)cc2)C(=O)NCC1c1ccco1 (stereo unspecified)	-8.7	2.8%	-3.2%	i	-0.5	i
COc1ccc(OC)c(/C=N/Nc2nncn2/N=C/c2cc(OC)ccc2OC)c1	-21.1	23.1µM*	?	20.6µM*	6.9	?
Cc1noc(C)c1CSCC(=O)N1CCN(c2ccc([N+](=O)[O-])cc2)CC1	26.6	-8.9%	1.6%[9.22 µM]	?	-72.7*	?
CC1CC(C)CN(c2ccc(-n3cnnn3)cc2[N+](=O)[O-])C1 (stereo unspecified)	4.7	-2.4%	1.7%	5.17µM*	-20.0	?
CCOC(=O)C1(CCc2ccccc2)CCN(Cc2ccc(C(=O)OC)cc2)CC1	-107.8*	?	?	i	-113.8*	i
O=C(Nc1ccc2ccccc2c1)Nc1nnc(Br)s1	·	·	·	?	·	i
Cc1cc(C(=O)NNc2ccc(Cl)cc2)no1	-9.2	7.31µM*	11.4%	?	11.7	i
COc1ccc(C(=O)NC2CC(C)(C)NC(C)(C)C2)cc1S(=O)(=O)N1CCOCC1	-3.0	·	·	?	9.5	i
Cc1ccc(C(C)C)c(OCC(=O)Nn2c(C)nc3ccccc3c2=O)c1	-16.2	-5.7%	0.9%	i	-4.1	i
N#Cc1c(NC(=O)CSc2nnc(-c3ccccc3)o2)sc2c1CCCC2	24.1	5.8µM*	8.5%	i	-0.5	i
Cc1cc(C)c(C#N)c(SCC(=O)Nc2cc(C)on2)n1	-23.3	?	?	i	-8.6	8.2µM*
CC(=O)c1cccc(NC(=O)C2=CN3CCS(=O)(=O)N=C3C=C2)c1	-18.3	-1.5%	2.4%	i	1.4	i
CCc1ccc(-c2nc(CN3CCC(C(=O)NCCN(CC)c4ccccc4)CC3)c(C)o2)cc1	-31.7	?	?	i	-112.4*	4.61µM*
Clc1nccc(N2CCN(c3ccccc3Cl)CC2)n1	2.4	-4.1%	?	i	-10.9	?
